Test [1] in a line: Cell Viability - LYMP2-014 (AID 983).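 Note: plate controls were DMSO only for no effect and 92 µM tetraoctylammonium bromide for full effect; nearly all actives have a fitted effect of over 50% in size.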 In short, it runs like this: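 Quantitative HTS in lymphoblastoid cells: 24 hr compound exposure, then CellTiter-Glo ATP luminescence. Positive control was tetraoctylammonium bromide, 6.4pM to 92 uM.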
The nature of test [2]: Cell Viability - LYMP2-016 (AID 984). Note: % is set by controls: 0 for no effect and ±100 for the full control effect; nearly all actives have a fitted effect of over 55% in size. In short, it runs like this:
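Human lymphoblastoid LYMP2-016 cells, 2500 per well, treated with compounds for 24 h at 37 C. Viability read as intracellular ATP by CellTiter-Glo luminescence after 30 min at room temperature; AC50 from Hill fits of concentration-response.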

Test [3] is described as follows: Cell Viability - LYMP2-018 (AID 985).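 Note: plate controls were DMSO only for no effect and tetraoctylammonium bromide at 92 µM for full effect; nearly all actives have a fitted effect of over 50% in size.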 In short, it runs like this:
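In this qHTS viability assay, cells are treated for 24 hr and cellular ATP is quantified by luciferase-based luminescence, with tetraoctylammonium bromide as positive control.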

A short description of test [4]: Cell Viability - LYMP2-020 (AID 986).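 Note: plate controls were DMSO only for no effect and tetraoctylammonium bromide at 92 µM for full effect; nearly all actives have a fitted effect of over 55% in size.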 In a few lines: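 Cells at 2500 per well receive a 24 hr compound exposure at 37 C. Viability is measured as ATP-dependent luciferase luminescence, with AC50 modeled from qHTS concentration-response curves.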
A short description of test [5]: Cell Viability - LYMP2-022 (AID 987).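 Note: 0% = DMSO alone and full effect = tetraoctylammonium bromide at 92 µM; nearly all actives have a fitted effect of over 55% in size.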 In a few lines: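 In this qHTS cytotoxicity screen, compound titrations were incubated 24 hr at 37 C with human lymphoblastoid cells in complete medium. Luciferase-based ATP luminescence provided the viability signal.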
Test [6] in a line: Cell Viability - LYMP2-024 (AID 988).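 Note: plate controls were DMSO only for no effect and 92 µM tetraoctylammonium bromide for full effect; nearly all actives have a fitted effect of over 60% in size.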 In short, it runs like this: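 Cells at 2500 per well received compound for 24 hr after a 5 hr settling period. Viability was scored by CellTiter-Glo luminescence, with AC50 from Hill fits.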
Test [7] in a line: Cell Viability - LYMP2-026 (AID 989). Note: % is set by controls: 0 for no effect and ±100 for the full control effect; nearly all actives have a fitted effect of over 50% in size. In a few lines: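 Acute toxicity screen in complete culture medium, with 24 hr compound exposure at 37 C. Viability read as cellular ATP via luciferase reaction, with tetraoctylammonium bromide (6.4pM to 92 uM) as positive control.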
Test [8] in a line: Cell Viability - LYMP1-002 - Assay at 24 hr (AID 993). Note: % is set by controls: 0 for no effect and ±100 for the full control effect. In a few lines:
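Viability was judged from intracellular ATP using a luciferase read-out, following a 24-hour compound incubation at 37 C of lymphoblastoid cells seeded at 2500 per well. Concentration-response data were fitted to the Hill equation for AC50.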

Test [9] is described as follows: Cell Viability - LYMP1-002 - Assay at 40 hr (AID 994).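 Note: 0% = DMSO only and full inhibition = 92 µM tetraoctylammonium bromide; nearly all actives have a fitted effect of over 60% in size.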 In short, it runs like this: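 Concentration-dependent ATP loss after 40 hr treatment at 37 C defined toxicity; AC50 values were obtained by fitting the standard Hill equation.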
Test [10] is described as follows: qHTS Assay for Lipid Storage Modulators (AID 1519; calls by dose curve; for activity change, negative = inhibition: % is set by controls: 0 for no effect and ±100 for the full control effect). The following applies: Drosophila S3 cells, BODIPY lipid droplet/cell ratio, laser cytometry, cells loaded with oleic acid. In short, it runs like this:
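Cells seeded at 5,000 per well were treated with compounds over a concentration series and loaded with oleic acid (400 uM, as added). Lipid droplet fluorescence (488 nm excitation, 500-530 nm channel) was read by laser-scanning cytometry and normalized to 20 uM Triacsin C.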
In general terms: qHTS replaces the single test concentration by a dilution series.

Test [11] is described as follows: qHTS Assay for Identification of Small Molecule Inducers of Hypoxia Response (AID 2120; active = well fitted curve in the direction sought with a large enough effect in the signal ratio, with a control signal flat, not every such curve was filed as active; the % refers to the signal ratio; note: 0% is about no effect). In short, it runs like this:
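HRE-bla ME-180, 2500 cells/well, 0.5% dialyzed FBS medium; cpd titration, 17 h 37 degrees C; CCF4 2.5 h RT; Ex 405, Em 460/530 ratio -> %Activity, AC50.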

For test [12], the target named is Ubiquitin carboxyl-terminal hydrolase 1 (Homo sapiens) (UniProt O94782). The experiment in a line: Inhibitors of USP1/UAF1: Pilot qHTS (AID 504865). Note: potency is the fitted concentration of half-maximal effect; nearly all actives have a fitted effect of over 35% in size. In a few lines: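 USP1/UAF1 complex at 1 nM preincubated 15 min at room temperature with compound, then Ub-Rho substrate added at 150 nM final. Fluorescence (480/540 nm) read kinetically in 50 mM HEPES pH 7.8, 0.5 mM EDTA, 1 mM TCEP, 0.1 mg/ml BSA, 0.01% Tween-20.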

Test [13] addresses Estrogen receptor (Homo sapiens) (UniProt P03372). Nature of the test: qHTS assay for small molecule agonists of estrogen receptor alpha signaling (AID 588514; calls by dose curve;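 note: 0% = vehicle only and 100% = reference agonist; nearly all actives have a fitted effect of over 70% in size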). In short, it runs like this: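 Fluorescence from CCF4 cleavage reports ER-alpha-driven beta-lactamase expression in HEK 293 cells treated 18 hrs at 37 C. Data normalized to 17-beta-estradiol (20 nM) and DMSO, fitted to Hill equation.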

Test [14] addresses Bile acid receptor (Homo sapiens) (UniProt Q96RI1). Nature of the test: qHTS assay for small molecule antagonists of farnesoid X receptor signaling (AID 588526; calls by dose curve; note: potency is the fitted concentration of half-maximal effect). In a few lines: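 Beta-lactamase reporter antagonist mode: HEK293T FXR-UAS-bla cells, titrated compound, CDCA stimulation, 16 h 37 C, CCF4 dye 2 h RT. Data normalized to CDCA 50 uM and DMSO; Hill-fit IC50.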
The target in test [15] is Glucocorticoid receptor (Homo sapiens) (UniProt P04150). The experiment in a line: qHTS assay for small molecule agonists of glucocorticoid receptor signaling (AID 588532; active = well fitted curve in the direction sought with a large enough effect in the signal ratio, with a control signal flat; the % refers to the signal ratio;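 note: 100% = dexamethasone at 0.1 µM and 0% = DMSO only wells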). As to conditions: HeLa MMTV-bla, beta-lactamase ratio, agonist, 18 h; stronger effect = higher value; percent of dexamethasone control, DMSO zero. In a few lines:
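Quantitative HTS using CellSensor MMTV-bla HeLa cells in charcoal/dextran-treated serum; compounds tested up to 92 uM. After 18 h at 37 C, CCF4 dye reported reporter induction.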

Test [16] concerns the target Vitamin D3 receptor (Homo sapiens) (UniProt P11473). Nature of the test: qHTS assay for small molecule antagonists of vitamin D receptor signaling (AID 588541; calls by dose curve;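 note: receptor activated by calcitriol during compound treatment; % is set by controls: 0 for no effect and ±100 for the full control effect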). In short, it runs like this: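 Antagonist-mode beta-lactamase reporter assay: HEK293T VDR-UAS-bla cells were exposed to titrated compound alongside 1-alpha,25-dihydroxyvitamin D3 at 3 nM final for 16 h. Values were normalized to the 50 nM agonist control and DMSO basal, with IC50 and efficacy from Hill equation fits.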

Test [17] has the same target. The experiment in a line: qHTS assay for small molecule agonists of vitamin D receptor signaling (AID 588543; calls by dose curve;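 note: 0% = DMSO basal and 100% = reference agonist control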). In a few lines: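 VDR-UAS-bla HEK293T cells, 2000/well, 2% charcoal-stripped FBS; compound titration 16 h at 37 C; CCF4 beta-lactamase ratio read. Normalized to 50 nM 1-alpha,25-dihydroxyvitamin D3 (100%) and DMSO; Hill fit gives EC50, efficacy.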
The nature of test [18]: qHTS assay for small molecule agonists of retinoid X receptor alpha signaling (AID 588544; calls by dose curve;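 for activation: 0% = DMSO basal wells and 100% = reference agonist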). The following applies: HEK293T RXRa-UAS-bla, beta-lactamase reporter, 18 h; 530 nm emission.
Test [19] addresses Retinoic acid receptor RXR-alpha (Homo sapiens) (UniProt P19793). The test is described as above.
The target of test [20] is Thyroid hormone receptor beta (Homo sapiens) (UniProt P10828). Nature of the test: qHTS assay for small molecule agonists of thyroid hormone receptor beta signaling (AID 588545; calls by dose curve). In short, it runs like this:
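In this cell-based screen, titrated compounds act on HEK 293 cells held in medium with 2% charcoal/dextran FBS, NEAA and pyruvate for 18 hrs at 37 C. Responses are expressed relative to T3 (10 nM) as 100% and basal DMSO as 0%.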

Test [21] in a line: qHTS assay for small molecule antagonists of retinoid X receptor alpha signaling (AID 588546).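 Note: cells stimulated with 9-cis-retinoic acid as agonist; % is set by controls: 0 for no effect and ±100 for the full control effect.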 The following applies: HEK293T RXRa-UAS-bla, beta-lactamase ratio, antagonist mode; measured here: W530 green channel, cytotoxicity proxy. In short, it runs like this:
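Beta-lactamase reporter inhibition, read as CCF4 fluorescence ratio (ex 405, em 460/530 nm) after 2 h at RT. HEK293T UAS-bla cells, 2500/well, were stimulated with 9-cis-RA at 500 or 100 nM final alongside test compound for 18 h at 37 C.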

Several values for one entry are separate records, joined by “and”; a condition that tells them apart may be missing. Equal entries are not always repeated. Inconclusive results are not listed. Activity calls are given as the source filed them. Unless noted, calls come from the whole dose curve; as a rule, active = well fitted curve in the direction sought with a large enough effect; inconclusive = small, poorly fitted or top-dose-only effect, or another doubt; inactive = no such curve, though single readings can be large; an effect the other way counts as inactive or inconclusive.

Chain of Vitamin D3 receptor (Homo sapiens) (P11473 whole entry, looked up): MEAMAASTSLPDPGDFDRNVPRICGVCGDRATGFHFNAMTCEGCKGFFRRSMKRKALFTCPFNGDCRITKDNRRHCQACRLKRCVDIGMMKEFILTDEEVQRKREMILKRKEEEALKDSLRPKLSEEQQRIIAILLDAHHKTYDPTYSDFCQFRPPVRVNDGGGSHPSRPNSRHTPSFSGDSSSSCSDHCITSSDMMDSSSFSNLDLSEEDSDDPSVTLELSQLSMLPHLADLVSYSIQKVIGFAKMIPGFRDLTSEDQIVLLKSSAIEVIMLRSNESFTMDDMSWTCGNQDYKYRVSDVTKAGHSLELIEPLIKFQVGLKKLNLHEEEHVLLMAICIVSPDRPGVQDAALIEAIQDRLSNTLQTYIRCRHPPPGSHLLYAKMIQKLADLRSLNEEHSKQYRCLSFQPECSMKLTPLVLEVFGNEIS
Chain of Ubiquitin carboxyl-terminal hydrolase 1 (Homo sapiens) (O94782 whole entry, looked up): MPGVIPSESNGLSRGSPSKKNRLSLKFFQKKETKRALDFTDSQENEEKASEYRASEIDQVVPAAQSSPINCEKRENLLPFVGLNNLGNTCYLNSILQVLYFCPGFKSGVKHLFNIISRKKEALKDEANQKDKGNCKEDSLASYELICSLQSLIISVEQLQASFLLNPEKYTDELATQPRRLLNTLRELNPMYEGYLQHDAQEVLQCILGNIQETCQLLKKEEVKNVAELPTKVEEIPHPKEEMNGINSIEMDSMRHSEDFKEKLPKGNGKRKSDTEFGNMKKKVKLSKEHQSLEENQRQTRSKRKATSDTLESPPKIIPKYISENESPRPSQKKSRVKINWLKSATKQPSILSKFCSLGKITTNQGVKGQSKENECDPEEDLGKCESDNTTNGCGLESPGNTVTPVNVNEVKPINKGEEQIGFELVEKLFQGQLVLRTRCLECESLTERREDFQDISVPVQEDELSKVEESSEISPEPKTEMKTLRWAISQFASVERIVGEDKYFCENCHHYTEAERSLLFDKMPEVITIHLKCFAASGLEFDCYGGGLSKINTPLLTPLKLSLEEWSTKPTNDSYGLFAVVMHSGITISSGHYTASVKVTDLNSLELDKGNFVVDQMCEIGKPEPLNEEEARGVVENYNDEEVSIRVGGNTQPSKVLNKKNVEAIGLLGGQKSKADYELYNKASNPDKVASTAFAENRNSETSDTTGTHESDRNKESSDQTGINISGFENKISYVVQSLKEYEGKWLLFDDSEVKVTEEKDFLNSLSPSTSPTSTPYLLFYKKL
Chain of Estrogen receptor (Homo sapiens) (P03372 whole entry, looked up): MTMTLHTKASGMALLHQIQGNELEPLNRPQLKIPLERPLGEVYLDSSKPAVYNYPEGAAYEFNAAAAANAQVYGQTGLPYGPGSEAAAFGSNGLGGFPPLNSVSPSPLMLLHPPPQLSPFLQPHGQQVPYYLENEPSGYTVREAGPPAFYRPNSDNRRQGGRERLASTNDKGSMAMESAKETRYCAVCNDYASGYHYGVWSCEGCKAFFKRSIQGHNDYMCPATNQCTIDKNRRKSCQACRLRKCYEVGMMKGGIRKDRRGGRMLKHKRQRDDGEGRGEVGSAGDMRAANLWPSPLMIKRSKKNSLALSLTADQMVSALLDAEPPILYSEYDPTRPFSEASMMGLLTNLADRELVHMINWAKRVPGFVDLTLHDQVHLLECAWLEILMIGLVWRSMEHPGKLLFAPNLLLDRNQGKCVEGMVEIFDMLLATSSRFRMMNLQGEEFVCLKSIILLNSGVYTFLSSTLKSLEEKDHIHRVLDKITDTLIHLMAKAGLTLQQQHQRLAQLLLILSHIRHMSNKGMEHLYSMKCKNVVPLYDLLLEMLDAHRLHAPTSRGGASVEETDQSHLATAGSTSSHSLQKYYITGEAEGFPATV
Chain of Thyroid hormone receptor beta (Homo sapiens) (P10828 whole entry, looked up): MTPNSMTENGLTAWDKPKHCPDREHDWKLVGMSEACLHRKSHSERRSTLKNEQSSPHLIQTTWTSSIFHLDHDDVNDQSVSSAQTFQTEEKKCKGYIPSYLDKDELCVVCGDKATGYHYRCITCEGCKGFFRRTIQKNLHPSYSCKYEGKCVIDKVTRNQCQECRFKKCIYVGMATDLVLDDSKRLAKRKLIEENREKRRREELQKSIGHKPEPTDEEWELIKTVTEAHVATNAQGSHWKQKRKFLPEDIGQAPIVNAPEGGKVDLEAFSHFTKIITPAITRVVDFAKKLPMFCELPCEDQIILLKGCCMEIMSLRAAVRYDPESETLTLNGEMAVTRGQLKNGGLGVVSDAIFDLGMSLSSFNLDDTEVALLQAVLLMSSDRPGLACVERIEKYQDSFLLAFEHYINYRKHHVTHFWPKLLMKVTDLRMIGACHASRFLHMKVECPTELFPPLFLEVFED
Chain of Glucocorticoid receptor (Homo sapiens) (P04150 whole entry, looked up): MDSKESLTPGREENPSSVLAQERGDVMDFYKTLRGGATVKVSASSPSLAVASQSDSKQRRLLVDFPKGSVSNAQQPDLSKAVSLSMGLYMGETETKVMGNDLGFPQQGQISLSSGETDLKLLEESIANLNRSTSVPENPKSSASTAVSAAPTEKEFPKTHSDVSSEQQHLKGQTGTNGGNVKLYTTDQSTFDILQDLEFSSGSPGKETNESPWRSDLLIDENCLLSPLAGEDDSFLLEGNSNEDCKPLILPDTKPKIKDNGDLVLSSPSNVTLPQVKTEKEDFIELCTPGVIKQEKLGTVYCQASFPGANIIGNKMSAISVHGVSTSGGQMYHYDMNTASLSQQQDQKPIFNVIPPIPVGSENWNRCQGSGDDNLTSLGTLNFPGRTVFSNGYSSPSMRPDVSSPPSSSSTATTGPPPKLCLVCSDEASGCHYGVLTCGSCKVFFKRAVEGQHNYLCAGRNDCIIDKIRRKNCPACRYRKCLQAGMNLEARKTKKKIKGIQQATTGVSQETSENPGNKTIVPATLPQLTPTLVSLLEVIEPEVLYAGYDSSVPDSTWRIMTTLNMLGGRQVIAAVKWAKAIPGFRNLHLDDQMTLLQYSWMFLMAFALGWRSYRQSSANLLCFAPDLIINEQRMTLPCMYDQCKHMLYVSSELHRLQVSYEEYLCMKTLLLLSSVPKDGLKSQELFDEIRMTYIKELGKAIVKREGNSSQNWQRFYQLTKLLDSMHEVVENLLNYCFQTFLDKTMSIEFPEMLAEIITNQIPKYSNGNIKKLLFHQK
Chain of Bile acid receptor (Homo sapiens) (Q96RI1 whole entry, looked up): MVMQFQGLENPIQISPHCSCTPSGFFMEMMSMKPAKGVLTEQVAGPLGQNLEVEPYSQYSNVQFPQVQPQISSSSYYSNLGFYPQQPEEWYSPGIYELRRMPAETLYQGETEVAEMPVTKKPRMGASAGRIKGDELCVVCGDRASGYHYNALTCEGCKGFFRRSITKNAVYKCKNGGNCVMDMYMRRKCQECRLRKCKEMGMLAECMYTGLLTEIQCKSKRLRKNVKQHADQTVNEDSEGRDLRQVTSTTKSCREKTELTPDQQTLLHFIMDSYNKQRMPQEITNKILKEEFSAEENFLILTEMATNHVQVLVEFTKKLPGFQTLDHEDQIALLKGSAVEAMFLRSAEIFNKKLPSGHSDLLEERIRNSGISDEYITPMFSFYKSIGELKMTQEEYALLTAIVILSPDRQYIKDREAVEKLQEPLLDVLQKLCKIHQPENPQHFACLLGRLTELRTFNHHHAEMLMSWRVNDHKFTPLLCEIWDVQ
Chain of Retinoic acid receptor RXR-alpha (Homo sapiens) (P19793 whole entry, looked up): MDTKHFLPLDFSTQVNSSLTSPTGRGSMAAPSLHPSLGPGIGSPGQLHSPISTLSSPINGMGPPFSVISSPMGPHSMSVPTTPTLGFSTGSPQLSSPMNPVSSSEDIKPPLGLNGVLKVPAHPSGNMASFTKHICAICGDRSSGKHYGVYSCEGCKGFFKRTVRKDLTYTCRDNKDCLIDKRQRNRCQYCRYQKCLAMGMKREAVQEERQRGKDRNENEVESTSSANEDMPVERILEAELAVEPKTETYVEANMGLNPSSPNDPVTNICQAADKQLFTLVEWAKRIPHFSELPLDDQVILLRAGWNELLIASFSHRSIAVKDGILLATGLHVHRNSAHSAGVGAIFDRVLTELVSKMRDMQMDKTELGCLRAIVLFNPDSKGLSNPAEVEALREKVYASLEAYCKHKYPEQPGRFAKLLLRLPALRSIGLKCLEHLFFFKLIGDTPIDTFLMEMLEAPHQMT

Regarding `Oc1c(Cl)c(Cl)c(Cl)c(Cl)c1Cl`, the compound was classed as inactive in [1], in test [2], in test [3], in test [4], in test [5] and in [6]. Further, the call in test [7], in test [8], in test [11], in test [16] and in [19] was inactive. The Potency result in test [9], in test [13], in test [17] and in test [20] was “inactive” throughout. Moreover, the activity change, negative = inhibition in [10] (at 57.5 µM (top of the series)) was -4.15% (inactive). In addition, the max response in test [10] (measured here: cell count channel max response) was -3.69%; in test [10] (measured here: lipid channel max response), -7.5%; in test [18], 19.6%; in test [21] it was -15.3% and -8.92%. Besides, the results for the Potency in [12] and in test [14] were 79.4 µM (active) and 25.1 µM (active), respectively. Further, the activation in test [15] is -3.18% (inactive).

These data come from PubChem BioAssay (NCATS).
